An excerpt weighted towards active compounds, which were near 12% of everything screened.
G9a inh: qHTS Assay for Inhibitors of Histone Lysine Methyltransferase G9a. Histone-lysine N-methyltransferase EHMT2 (Homo sapiens), Q96KQ7. G9a H3K9 monomethylation, AlphaScreen, 2 h. Potency, µM (series often up to 102 µM), actives largely listed as inhibitors. actives 8.8% (n = 350,000). AID 504332, 2011; also: nearly all actives have a fitted effect of over 75% in size
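AlphaScreen detection with an anti-monomethyl H3K9 antibody quantified product after a 2 h room-temperature reaction containing 500 nM biotinylated H3K9 peptide, 20 µM SAM and 20 nM enzyme, which had been preincubated 15 min with compound.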
TDP1 inh: qHTS Assay for Inhibitors of Tyrosyl-DNA Phosphodiesterase (TDP1). Tyrosyl-DNA phosphodiesterase 1 (Homo sapiens), Q9NUW8. recombinant TDP1, AlphaScreen DNA substrate cleavage. Potency, µM (top dose mostly 130 µM), most hits filed as inhibitors. actives 0.28% (n = 350,000). AID 485290, 2010; also: nearly all actives have a fitted effect of over 40% in size
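Enzyme-compound mixtures sat 15 min at room temperature, followed by a 5 min reaction with 15 nM final substrate and 10 min with AlphaScreen beads. Recombinant human Tdp1 was used at 1 nM final.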
BAZ2B block: qHTS Assay for Inhibitors of BAZ2B; Potency, µM (highest dose often 114 µM), actives largely listed as inhibitors; AlphaScreen BAZ2B-H3K14Ac peptide displacement; actives 4.4% (n = 360,000); also: nearly all actives have a fitted effect of over 60% in size
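In this displacement format the biotinylated H3(5-23) peptide acetylated at Lys14 serves as ligand at 50 nM, with BAZ2B at 50 nM in PBS pH 7.4 containing 0.01% Tween-20. Donor and acceptor beads are 10 ug/mL final.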
HP1b binding inh: HTS for Inhibitors of HP1-beta Chromodomain Interactions with Methylated Histone Tails; actives 0.56% (n = 390,000); Chromobox protein homolog 1 (Homo sapiens), P83916; AlphaScreen HP1-beta / biotin-H3K9me3 peptide binding; Potency, µM (titrated, usually from 114 µM), hits mostly inhibitors; also: nearly all actives have a fitted effect of over 70% in size
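HP1-beta protein (50 nM final) preincubated 30 min at room temperature with biotinylated H3(1-18)K9me3 peptide (50 nM) in PBS pH 7.4, 0.01% Tween-20, then compound added for 30 min. AlphaScreen streptavidin donor/nickel chelate acceptor beads (10 ug/mL final), 30 min dark, luminescence read.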
Sfp inh: qHTS Assay for Inhibitors of Bacillus subtilis Sfp phosphopantetheinyl transferase (PPTase) | 4'-phosphopantetheinyl transferase ffp (Bacillus subtilis), Q9F4F7 | Biochemical Sfp PPTase activity, qHTS | Potency, µM, usual class: inhibitors | actives 3.5% (n = 310,000);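 also: the enzyme is Sfp with the accession as filed and its product quenches rhodamine fluorescence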
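Fluorescence-quenching assay: 15 nM Sfp-PPTase preincubated 15 min at room temperature with compound, then 5 uM rhodamine-CoA and 12.5 uM BHQ-2-labelled YbbR peptide added. Fluorescence (ex 525/em 598 nm) read at start and after 30 min; difference gives rate.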
JMJD2A Tudor inh: qHTS Assay for Inhibitors of JMJD2A-Tudor Domain; Lysine-specific demethylase 4A (Homo sapiens), O75164; AlphaScreen JMJD2A-Tudor / H3K4me3 peptide binding; Potency, µM (top dose mostly 114 µM), hits mostly inhibitors; actives 4.4% (n = 390,000); AID 504339, 2011; also: nearly all actives have a fitted effect of over 50% in size
Target sequence (O75164 whole entry, looked up, the tested form may be a part): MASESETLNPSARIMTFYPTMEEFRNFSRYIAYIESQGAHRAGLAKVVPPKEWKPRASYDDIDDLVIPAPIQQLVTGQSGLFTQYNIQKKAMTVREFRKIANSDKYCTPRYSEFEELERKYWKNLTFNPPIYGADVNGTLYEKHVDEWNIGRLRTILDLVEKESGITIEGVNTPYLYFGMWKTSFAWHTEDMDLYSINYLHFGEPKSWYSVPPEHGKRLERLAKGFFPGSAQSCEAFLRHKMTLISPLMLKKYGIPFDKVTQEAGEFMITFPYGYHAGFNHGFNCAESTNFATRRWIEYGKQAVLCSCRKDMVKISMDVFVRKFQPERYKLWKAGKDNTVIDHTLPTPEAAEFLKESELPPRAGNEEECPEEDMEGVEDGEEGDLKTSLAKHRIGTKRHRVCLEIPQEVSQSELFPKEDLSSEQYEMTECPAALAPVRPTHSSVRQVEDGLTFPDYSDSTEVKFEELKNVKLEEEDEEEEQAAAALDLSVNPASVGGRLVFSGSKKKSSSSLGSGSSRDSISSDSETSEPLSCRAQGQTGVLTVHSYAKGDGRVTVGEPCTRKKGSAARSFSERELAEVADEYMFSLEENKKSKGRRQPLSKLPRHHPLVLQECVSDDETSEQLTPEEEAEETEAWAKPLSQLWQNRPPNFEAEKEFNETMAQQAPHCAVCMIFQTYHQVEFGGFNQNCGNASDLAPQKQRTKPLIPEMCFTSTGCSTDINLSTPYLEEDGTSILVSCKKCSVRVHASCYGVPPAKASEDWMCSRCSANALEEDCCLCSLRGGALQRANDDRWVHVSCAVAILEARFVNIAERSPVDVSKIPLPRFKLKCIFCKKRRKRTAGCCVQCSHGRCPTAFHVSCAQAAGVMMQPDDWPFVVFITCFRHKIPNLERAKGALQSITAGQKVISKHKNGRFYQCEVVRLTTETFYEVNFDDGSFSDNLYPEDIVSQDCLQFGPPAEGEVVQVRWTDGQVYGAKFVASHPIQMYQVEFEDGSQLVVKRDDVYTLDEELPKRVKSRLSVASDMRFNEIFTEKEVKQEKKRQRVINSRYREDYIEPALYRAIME
Large screens that a line does not name were inactive. Calls follow the shape of the dose curve; as a rule, active = well fitted curve in the direction sought with a large enough effect; inconclusive = small, poorly fitted or top-dose-only effect, or another doubt; inactive = no such curve, though single readings can be large; an effect the other way counts as inactive or inconclusive.

CS(=O)(=O)Nc1ccc(Cc2ccc(NS(C)(=O)=O)cc2)cc1	none
Clc1ccccc1-c1nccc(-n2ccnc2)n1	none (no result: G9a inh, TDP1 inh, BAZ2B block, HP1b binding inh, JMJD2A Tudor inh)
O=C(CCSc1nc(-c2ccco2)cc(C(F)(F)F)n1)N1CCCc2ccccc21	G9a inh 16µM
Cc1cc(NCCCCCCCNc2cc(C)nc3cc([N+](=O)[O-])ccc23)c2ccc([N+](=O)[O-])cc2n1	HP1b binding inh 70.8µM, JMJD2A Tudor inh 56.2µM (no result: G9a inh, TDP1 inh, BAZ2B block, Sfp inh)
Cc1cc(C)c(C(=O)C(C)OC(=O)c2ccc(Cl)nc2)cc1C (stereo not given)	none (no result: G9a inh)
O=C(O)c1cc(-c2ccc(/C=c3\sc4nc5ccc(Br)cc5n4c3=O)o2)ccc1Cl	G9a inh 0.794µM, BAZ2B block 17.8µM, Sfp inh 56.2µM (no result: TDP1 inh, HP1b binding inh, JMJD2A Tudor inh)
COc1cccc(C2C(C(=O)Nc3ccccc3OC)=C(C)Nc3nc4ccccc4n32)c1 (stereo not given)	none (no result: Sfp inh)
Cn1cnnc1Sc1nc2ccccc2nc1NS(=O)(=O)c1ccccc1	G9a inh 50µM, BAZ2B block inconclusive
CC1(C)CC(=O)C2=C(C1)N=C1c3ccccc3C(=O)C1C2c1ccc(Cl)cc1 (stereo not given)	G9a inh 10µM, BAZ2B block 13µM, HP1b binding inh inconclusive, JMJD2A Tudor inh inconclusive
Cc1ccc(N2C(=O)C3N=NN(CC(=O)N4N=C(c5ccccc5)CC4c4ccccc4)C3C2=O)cc1 (stereo not given)	JMJD2A Tudor inh inconclusive
CCCS(=O)(=O)c1nc(S(=O)(=O)c2ccc(C)cc2)c(NCc2ccco2)s1	G9a inh 40µM
Cc1ccc(N2C(=O)CN(Cc3ccccc3)C2=S)cc1C	none (no result: TDP1 inh)
COc1cc(C2c3c([nH]c(=O)[nH]c3=O)Nc3ccc4ccccc4c32)ccc1O (stereo not given)	G9a inh 50µM, BAZ2B block inconclusive, HP1b binding inh inconclusive, Sfp inh inconclusive, JMJD2A Tudor inh inconclusive
O=C(CC1C(=O)NCCN1CCCc1ccccc1)NCCc1ccccc1Cl (stereo not given)	G9a inh inconclusive
COc1cc(O)c(C(CCN2CCN(c3ccccc3)CC2)c2ccc3c(c2)OCO3)c(OC)c1 (stereo not given)	G9a inh inconclusive, BAZ2B block 10µM, JMJD2A Tudor inh 18µM
CC(=O)N1CCCc2cc(S(=O)(=O)NCc3ccc(N(C)C)cc3)ccc21	G9a inh inconclusive (no result: Sfp inh)
CCOc1ccc(Cl)cc1C1CC(=O)Nc2cc(OC)c(OC)c(OC)c21 (stereo not given)	none (no result: Sfp inh)
Cc1c(NC(=O)c2ccco2)cccc1-c1nc2cccnc2s1	G9a inh 14µM, Sfp inh inconclusive, JMJD2A Tudor inh inconclusive
O=C(NC(NNc1ccc([N+](=O)[O-])cc1)(C(F)(F)F)C(F)(F)F)c1ccc(Cl)cc1	G9a inh 40µM, JMJD2A Tudor inh inconclusive
Cc1ccnc(SC2CC(=O)N(c3ccc(Br)cc3)C2=O)n1 (stereo not given)	none (no result: G9a inh, TDP1 inh)
O=C(O)C1C2CCC(C2)C1C(=O)N1CCCC1 (stereo not given)	Sfp inh 45µM
CCN(CC)CCN(C(=O)c1ccc(Br)s1)c1nc2cc3c(cc2s1)OCCO3	G9a inh 50µM (no result: BAZ2B block)
CCCCC/C=C\C/C=C\C/C=C\CC1OC1CCCC(=O)O (stereo not given)	none (no result: BAZ2B block, HP1b binding inh, JMJD2A Tudor inh)
O=C(NNS(=O)(=O)c1ccccc1[N+](=O)[O-])c1cccnc1	BAZ2B block inconclusive (no result: G9a inh)
Cc1cc(C)cc(NC(=O)CSc2nc(=O)[nH]c3c2CCC3)c1	none (no result: Sfp inh)
COc1cc(CNC(=O)c2ccc(NC(=O)N3CCCCc4ccccc43)cc2)cc(OC)c1OC	none (no result: Sfp inh)
Cc1ccoc1C(=O)NCc1occc1C(=O)O	G9a inh 45µM, BAZ2B block inconclusive, JMJD2A Tudor inh inconclusive (no result: TDP1 inh)
C=CCNC(=O)c1ccc2c(=O)n(CCCN3CCCC3=O)c(=S)[nH]c2c1	G9a inh inconclusive, BAZ2B block inconclusive, Sfp inh 79µM, JMJD2A Tudor inh 50µM
O=C(N/N=C/c1c(O)ccc2ccccc12)c1cccc(C(F)(F)F)c1	none
C=CCN1C(=O)C(CC(C)C)NC1=S (stereo not given)	none (no result: BAZ2B block, HP1b binding inh, JMJD2A Tudor inh)
